Bioassay records (PubChem)
An excerpt weighted towards active compounds, which were near 4.7% of everything screened.
TRHR agonist: agonists of human TRH receptor; P34981; TRHR cells, calcium flux fluo-8, FDSS agonist mode; activation, % at 2 µM; 360,000 tested, 0.18% active
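TRHR-expressing cells, plated overnight in medium with 10% serum, were loaded with fluo-8 calcium dye at room temperature. After a 10 s baseline, library compound was pin-added and calcium release was recorded kinetically (ex 480/em 530) as agonist response.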
D1 PAM: human D1 dopamine receptor positive modulation; P21728; HEK293 TREx D1 cells, calcium flux, dopamine EC20 potentiation; potentiation, % at 10 µM; 360,000 tested, 0.036% active; AID 504651; in the data active means potentiation above about 30%
Target sequence (P21728 whole entry, looked up): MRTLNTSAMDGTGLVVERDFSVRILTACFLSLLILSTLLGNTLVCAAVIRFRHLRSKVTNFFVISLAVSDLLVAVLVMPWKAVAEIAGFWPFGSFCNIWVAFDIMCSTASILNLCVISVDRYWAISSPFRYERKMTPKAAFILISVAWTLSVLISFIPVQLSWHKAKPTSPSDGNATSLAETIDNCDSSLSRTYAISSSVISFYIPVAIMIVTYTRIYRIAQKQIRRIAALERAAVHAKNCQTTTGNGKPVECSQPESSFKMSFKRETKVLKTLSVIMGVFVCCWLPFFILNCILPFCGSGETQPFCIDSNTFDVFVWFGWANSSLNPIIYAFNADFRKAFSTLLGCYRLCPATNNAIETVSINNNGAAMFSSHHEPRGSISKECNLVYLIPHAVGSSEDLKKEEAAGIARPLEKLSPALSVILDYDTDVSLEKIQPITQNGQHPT
D1 antagonist: human D1 dopamine receptor antagonism; HEK293 TREx D1 cells, calcium flux, dopamine EC80; hits give low values; activity change, negative = inhibition, % at 10 µM; 360,000 tested, 3.2% active; P21728; in the data active means activity change below about -30%
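Using tetracycline-induced force-coupled D1 Hek293 cells and a calcium dye, signals were followed for 180 s after compound, then for 180 s after EC80 dopamine, to detect inhibitors.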
D1 agonist: human D1 receptor agonism; P21728; 360,000 tested, 1% active; AID 504660; HEK293 T-REx D1 cells, calcium flux, agonist mode; activation, % at 2 µM
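Agonism was scored from calcium flux recorded over 180 s (1 read/s) after pintool compound addition, following a 10-cycle baseline. Cells were inducible force-coupled HEK293 TREx D1, plated overnight at 30 C and loaded with no-wash calcium dye.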
TRHR enhancer: allosterically enhances the human TRH receptor. 360,000 tested, 0.66% active. AID 493056. TRHR cells, fluo-8 calcium fluorescence, EC20 TRH enhancement. P34981. enhancement, % at 2 µM; in the data active means enhancement above about 30%
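Enhancer read-out: after compound pinning and an initial kinetic agonist-mode read, an EC20 of TRH (10 nM final) was injected and fluo-8 calcium signal (Ex 480/Em 530) followed at 1 s/cycle for 100 cycles in TRHR-expressing cells.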
Numbers stand for hits; i = inactive; nt = no result shown. Unless noted, no stated cut-off is given here; in the data, active means activation above about 30%; inactive means the rest.

SMILES | TRHR agonist | D1 PAM | D1 antagonist | D1 agonist | TRHR enhancer
Cc1ccc(C2=NN(C(=O)CSc3nnnn3C)C(c3ccco3)C2)cc1 (stereo not given) | i | nt | i | i | i
O=C(Cn1c(=O)nc(-c2ccccc2)c2ccccc21)Nc1ccc(Cl)cc1F | i | i | i | i | i
COc1ccc(CCNCC(O)COc2ccc(Cl)cc2)cc1OC (stereo not given) | i | i | i | i | i
CN1Cc2c(N3CCOCC3)nc3sc(C(=O)c4ccc(Br)cc4)c(N)c3c2CC1(C)C | i | i | -48.7 | 33.9 | i
COc1ccccc1Nc1nn2c(=O)c3ccc(C(=O)NCCc4ccccc4)cc3nc2s1 | i | i | i | i | i
O=C(CSc1nccc(=O)[nH]1)NCc1ccc(Cl)cc1 | i | i | i | i | i
O=C(Nc1cccc(Cl)c1)OCCOc1ccccc1 | i | i | -31 | i | i
O=C(O)CC/C(=N/NC(=O)CNC(=O)C(c1ccccc1)c1ccccc1)c1ccccc1 | i | i | -34 | i | i
COC(=O)C1(C)CCc2cc(OC)ccc2C1=O (stereo not given) | i | i | -46 | i | i
O=c1oc2ccc3ccccc3c2cc1-c1nnc(Nc2cccc(C(F)(F)F)c2)s1 | i | i | i | i | i
Cc1sc2nc(C)n(/N=C/c3ccc(O)cc3O)c(=O)c2c1C | i | i | -84 | i | i
Cc1cccc(C(=O)NNC(=O)c2c(O)c3ccccc3n(C)c2=O)c1 | i | i | i | i | 37.4
O=C(Nc1ccc(Cc2ccncc2)cc1)c1ccc(Br)o1 | i | i | i | i | i
COc1ccc(-c2cc(C(=O)OCC(=O)c3cccc(OC)c3)c3cccc(Cl)c3n2)cc1 | i | i | i | i | i
CSc1cccc(NC(=O)Cn2nc(C)c3sc4ccccc4c3c2=O)c1 | i | i | i | i | i
CCN(CC)CCNC(=O)c1cc2c(-c3ccc(Cl)cc3)nn(C)c2s1 | i | i | i | i | i
CCCCn1cc(S(=O)(=O)c2ccc(CC)cc2)c(=O)c2cc(F)c(N3CCOCC3)cc21 | i | i | i | i | i
CC(C)(CC(=O)NCc1ccc(Cl)cc1Cl)CC1=NS(=O)(=O)c2ccccc2N1 | i | i | -51 | i | i
Cc1ccccc1OCC(=O)Nc1ccccc1C(=O)OCc1cc(=O)n2c(C)csc2n1 | i | i | -39.7 | i | i
O=C(CNS(=O)(=O)c1ccccc1Br)OCC(=O)N1CCc2ccccc21 | i | i | -57 | i | i
CCN(c1ccccc1)S(=O)(=O)c1ccc(C(=O)N(CCCN(C)C)c2nc3cc4c(cc3s2)OCO4)cc1 | i | i | i | 42 | i
COc1ccccc1Oc1ccc(N2CC(C(=O)OCC(=O)c3ccccc3)CC2=O)cc1 (stereo not given) | i | i | -30.4 | i | i
Cc1nccn1CC(=O)O | i | i | i | i | i
Cc1sc2nc(C)n(/N=C/c3ccccc3O)c(=O)c2c1C | i | i | i | i | i
Cc1ccc(N2C(=O)Nc3ccccc3S2(=O)=O)cc1Cl | i | i | i | i | i
SMILES | TRHR agonist | D1 PAM | D1 antagonist | D1 agonist | TRHR enhancer
COCc1nn2cc(-c3ccc(C)cc3)nc2s1 | i | i | i | i | i
C=CCSC1=N/C(=C\c2cccnc2)C(=O)N1c1ccc(OC)cc1 | i | i | -54 | i | i
CCCOc1ccc(C(=O)N2CCCc3ccccc32)cc1 | i | i | -45 | i | i
CCOc1ccc(N(C(C)C(=O)NN=C2CCCCCCC2)S(C)(=O)=O)cc1 (stereo not given) | i | i | -33 | i | i
Cc1ccc(NC2=NCC(=O)N2CCc2ccccc2)cc1C | i | i | i | i | i
CC(C)CN(C(=O)COC(=O)CNC(=O)c1sc2ccccc2c1Cl)C1CCS(=O)(=O)C1 (stereo not given) | i | i | i | i | i
Cc1ccc(Nc2cc(C)nc(NCc3ccccc3)n2)cc1 | i | i | i | 53 | 32
CC(CCc1ccccc1)NC(=O)c1ccccc1 (stereo not given) | i | i | i | i | i
O=[N+]([O-])c1ccc(Sc2cccc[n+]2[O-])c2nonc12 | i | i | i | i | i
Cc1cccc(S(=O)(=O)c2cn(Cc3ccccc3)c3cc(N4CCC(C)CC4)c(F)cc3c2=O)c1 | i | i | i | i | i
CCn1c(CSc2nc(C)cc(C)n2)nnc1SCC(=O)Nc1nc(-c2ccccc2)cs1 | i | i | i | 37 | i
Cc1cc(NC(=O)C(C)C)ncc1NC(=O)Cc1ccccc1 | i | i | i | i | i
COc1ccc(-c2onc(C)c2C)cc1S(=O)(=O)NCc1ccco1 | i | i | i | i | i
Cc1nn2c(C)c(C(=O)NC(C)c3ccccc3)cnc2c1-c1ccc(F)cc1 (stereo not given) | i | i | i | i | i
COc1ccc(N(CC(=O)NC(C)(C)C)C(=O)CCC(=O)Nc2nccs2)c(OC)c1 | i | i | -31 | i | i
Cc1c(NC(=O)Nc2cccs2)cccc1[N+](=O)[O-] | i | i | -36 | i | i
Cc1ccc(S(=O)(=O)NCc2ccccc2)cc1 | i | i | i | i | i
CCOc1ccc(N/N=C(/C#N)C(N)=O)cc1 | i | i | i | i | i
Cc1ccccc1OCCC(=O)OCC(=O)NCCNC(=O)COC(=O)CCOc1ccccc1C | i | i | -43 | i | i
Cn1c(=O)c2c(-c3ccc(Cl)cc3)ccnc2n(C)c1=O | i | i | i | i | i
CC(C)CN(CCNC(=O)CCN1N=C(c2ccccc2)CCC1=O)CC(C)C | i | i | i | i | i
Cn1c(C(=O)NCCCN2CCN(c3ccccc3F)CC2)cc2c(=O)[nH]c3ccccc3c21 | i | i | -40 | i | i
C#Cc1ccc(CN2CCC(C(=O)Nc3ccc(Oc4ccccc4)nc3)CC2)cc1 | i | i | i | 41 | i
Cc1ccccc1OCC(=O)NNC(=O)Cc1ccc(S(=O)(=O)N2CCOCC2)s1 | i | i | -38 | i | i
CCOc1ccccc1N1CCN(S(=O)(=O)CC)CC1 | i | i | i | i | i
SMILES | TRHR agonist | D1 PAM | D1 antagonist | D1 agonist | TRHR enhancer
COCCn1c(SCC(=O)N2CCN(c3ccccc3)CC2)nc2c(c1=O)SC(C)C2 (stereo not given) | i | i | -35.0 | i | i
COC(=O)CCC(=O)NC(=S)Nc1sc(C)c(C)c1C(N)=O | i | i | i | i | i
O=C(Nc1cccc(-c2ccc(N3CCCCC3)nn2)c1)C(F)(F)F | i | i | -33 | i | i
CC1CC(C)CN(CCCNC(=O)c2csc3c2CCCC3)C1 (stereo not given) | i | i | i | i | 36.1
COC1=C(Nc2ccc(O)cc2)C(=O)c2ccccc2C1=O | i | i | i | i | i
COc1ccc2c(c1)nc(SCC(=O)C(C)(C)C)n2C | i | i | i | i | i
COc1ccccc1NC(=O)c1sc2nc(Cc3ccccc3)cc(C(F)(F)F)c2c1N | i | i | i | i | i
O=C(NCC(c1ccco1)N1CCCC1)c1ccc(S(=O)(=O)Nc2ccc(F)cc2)cc1 (stereo not given) | i | nt | i | 51 | i
CCn1c(=O)c(=O)n(CC)c2cc(S(=O)(=O)Nc3cc(C)ccc3C)ccc21 | i | i | i | i | i
COc1ccc(C2C(=O)N(C3CCCCC3)CC(=O)N2CCc2ccc(OC)c(OC)c2)cc1 (stereo not given) | i | i | i | i | i
